Reference: PubChem BioAssay (NCI)
About 83,000 compounds went through this panel and 20% of them were active in at least one assay; those are over-represented in the sample as a whole.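 Values shown are percent growth following 48 h exposure of cells in 96-well plates to a single concentration of compound; below 10 was considered active.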 Calls of active or inactive are those of the source.

Legend:
Test in all cases: NCI-60 one-dose screen, 48 h (100 = growth as untreated, 0 = no growth, -100 = all killed)
Settings in all cases: 10 µM unless noted
DU-145 prostate = system: DU-145 prostate
K-562 leukemia = system: K-562 leukemia
MALME-3M melanoma = system: MALME-3M melanoma
MDA-MB-231 breast = system: MDA-MB-231 breast
RXF 393 renal = system: RXF 393 renal
SF-268 CNS = system: SF-268 CNS
SF-295 CNS = system: SF-295 CNS
SF-539 CNS = system: SF-539 CNS
UACC-257 melanoma = system: UACC-257 melanoma
M14 melanoma = system: M14 melanoma

Measured: growth

O=C1/C(=C/c2ccccc2[N+](=O)[O-])COc2ccc(O)cc21
inactive: DU-145 prostate 18.1% | K-562 leukemia 14.8% | SF-268 CNS 58.8% | SF-295 CNS 81.1%
active: MALME-3M melanoma -56.9% | MDA-MB-231 breast -16.2% | RXF 393 renal -9.95% | SF-539 CNS -49.9% | UACC-257 melanoma 0.865% | M14 melanoma -10.9%

CCSC1=CC(=O)c2ccccc2C1=O
active: K-562 leukemia 2.73% | MDA-MB-231 breast 3.95%
inactive: DU-145 prostate 95.1% | MALME-3M melanoma 14% | RXF 393 renal 42.8% | SF-268 CNS 76.5% | SF-295 CNS 97.2% | SF-539 CNS 106% | UACC-257 melanoma 83.1% | M14 melanoma 84.1%

C=C1C(=O)O[C@H]2[C@H]1CC/C(COC(=O)NCCCCCCCCNC(=O)OC/C1=C/CC[C@@]3(C)O[C@H]3[C@H]3OC(=O)C(=C)[C@@H]3CC1)=C\CC[C@@]1(C)O[C@@H]21
active: DU-145 prostate -92.1% | K-562 leukemia -28.5% | MALME-3M melanoma -64.4% | MDA-MB-231 breast -79.1% | RXF 393 renal -83.6% | SF-268 CNS -66.8% | SF-295 CNS -21.7% | SF-539 CNS -88.5% | UACC-257 melanoma -55.1% | M14 melanoma -67.8%

CCCCSCC(=O)c1ccccc1
inactive: DU-145 prostate 103% | K-562 leukemia 97.3% | MALME-3M melanoma 89.6% | MDA-MB-231 breast 102% | RXF 393 renal 114% | SF-268 CNS 97.1% | SF-295 CNS 105% | SF-539 CNS 98.4% | UACC-257 melanoma 80.9% | M14 melanoma 99.4%

COc1cc(-c2nc(SCCC(C)C)nc(N3CCOCC3)c2C#N)cc(OC)c1OC
inactive: DU-145 prostate 41.6% | K-562 leukemia 74.5% | MALME-3M melanoma 92.3% | MDA-MB-231 breast 68.5% | RXF 393 renal 101% | SF-268 CNS 40.3% | SF-295 CNS 98.9% | SF-539 CNS 55.5% | UACC-257 melanoma 95.8% | M14 melanoma 96%

Cc1ccc2[nH]c(-c3ccc(S(C)(=O)=O)cc3)c(/C=N/N=C(N)N)c2c1
inactive: DU-145 prostate 48% | K-562 leukemia 26.3% | MALME-3M melanoma 52.4% | MDA-MB-231 breast 67.6% | RXF 393 renal 66.8% | SF-268 CNS 62.1% | SF-295 CNS 43.2% | SF-539 CNS 59.5% | UACC-257 melanoma 43.1% | M14 melanoma 32.5%

Oc1c(Cl)cc(Cl)c2ccc(Cn3cc(-c4cccc(C(F)(F)F)c4)nn3)nc12
inactive: DU-145 prostate 63% | MALME-3M melanoma 75.8% | MDA-MB-231 breast 101% | RXF 393 renal 33.7% | SF-268 CNS 88.9% | SF-295 CNS 99% | SF-539 CNS 75.2% | UACC-257 melanoma 69.1% | M14 melanoma 62.4%
active: K-562 leukemia 5.87%

Cc1nc2ccccc2c(/C=C/c2ccc(C(F)(F)F)cc2)c1C(=O)/C=C/c1ccccc1
active: DU-145 prostate -43.6% | K-562 leukemia 4.16% | MALME-3M melanoma -65.2% | MDA-MB-231 breast -39.9% | RXF 393 renal -82.9% | SF-295 CNS -45.3% | SF-539 CNS -83.6% | UACC-257 melanoma -25.5% | M14 melanoma -25.9%
inactive: SF-268 CNS 33.4%

C=C1C(=O)O[C@H]2[C@H]1CC/C(COC(=O)/C=C\C(=O)NCc1ccc(Cn3c(=O)sn(-c4ccccc4)c3=O)cc1)=C\CC[C@@]1(C)O[C@@H]21
inactive: DU-145 prostate 55.7% | K-562 leukemia 16.2% | MALME-3M melanoma 55.9% | MDA-MB-231 breast 85.6% | RXF 393 renal 84.3% | SF-268 CNS 99.1% | SF-295 CNS 103% | SF-539 CNS 92% | UACC-257 melanoma 73.8% | M14 melanoma 47.8%

Fc1ccc(COc2ccc(Nc3ncnc4sc5c(c34)CCCC5)cc2)cc1
inactive: DU-145 prostate 96.8% | K-562 leukemia 103% | MALME-3M melanoma 109% | MDA-MB-231 breast 94.9% | RXF 393 renal 109% | SF-268 CNS 89.8% | SF-295 CNS 89.8% | SF-539 CNS 103% | UACC-257 melanoma 106% | M14 melanoma 104%

COc1ccc(OC)c(-c2cn3nc(-c4c[nH]c5ccc(Br)cc45)sc3n2)c1
inactive: DU-145 prostate 29.3% | MALME-3M melanoma 52.2% | RXF 393 renal 67.8% | SF-268 CNS 18.3% | SF-295 CNS 54.1% | UACC-257 melanoma 84.9% | M14 melanoma 12.7%
active: K-562 leukemia 5.98% | MDA-MB-231 breast 9.49% | SF-539 CNS -12.8%

C=C1C(=O)O[C@H]2[C@H]1CC/C(COC(=O)NCc1ccc(Cn3c(=O)sn(-c4ccc(OC)cc4)c3=O)cc1)=C\CC[C@@]1(C)O[C@@H]21
active: K-562 leukemia -3.73% | MALME-3M melanoma -3.77%
inactive: DU-145 prostate 27% | MDA-MB-231 breast 47.7% | RXF 393 renal 42.3% | SF-268 CNS 86.5% | SF-295 CNS 97.7% | SF-539 CNS 82.1% | UACC-257 melanoma 65.3% | M14 melanoma 25.7%

CCCCCCNc1nc(NCCCCCC)c2[nH]c(NCCCCCC)nc2n1
active: K-562 leukemia -19.2% | MDA-MB-231 breast -2.45%
inactive: DU-145 prostate 84.6% | MALME-3M melanoma 60.8% | RXF 393 renal 81% | SF-268 CNS 52.5% | SF-295 CNS 70.3% | SF-539 CNS 82.6% | UACC-257 melanoma 104% | M14 melanoma 79.5%

COc1cc2cc(Oc3ccc(NC(=O)Nc4ccccc4)cc3)c(C)nc2cc1OCCN1CCCCC1
active: K-562 leukemia -45.6% | MALME-3M melanoma -75% | SF-539 CNS -80.4% | M14 melanoma -90.1%
inactive: DU-145 prostate 89.6% | MDA-MB-231 breast 85.7% | RXF 393 renal 53.5% | SF-268 CNS 83.5% | SF-295 CNS 100% | UACC-257 melanoma 84%

CC1(C)O[C@H]2OC3CCC(=O)CC3(O)[C@H]2O1 (stereo not given in full)
inactive: DU-145 prostate 107% | K-562 leukemia 94.8% | MALME-3M melanoma 104% | MDA-MB-231 breast 113% | RXF 393 renal 104% | SF-268 CNS 99.3% | SF-295 CNS 110% | SF-539 CNS 105% | UACC-257 melanoma 96.5% | M14 melanoma 99.9%

Cc1cc(C(=O)Nc2cc(Nc3ncccc3-c3ncnc4nc[nH]c34)ccc2F)cc(C(F)(F)F)c1
active: K-562 leukemia 4.38% | M14 melanoma 5.2%
inactive: DU-145 prostate 74.8% | MALME-3M melanoma 108% | MDA-MB-231 breast 22.9% | RXF 393 renal 100% | SF-268 CNS 67.3% | SF-295 CNS 78.4% | SF-539 CNS 21.4% | UACC-257 melanoma 10.7%

OC(c1ccccc1)(c1ccccc1)c1ccccc1-c1ccccc1
inactive: DU-145 prostate 96.2% | K-562 leukemia 96.5% | MALME-3M melanoma 120% | MDA-MB-231 breast 84.4% | RXF 393 renal 103% | SF-268 CNS 90.6% | SF-295 CNS 109% | SF-539 CNS 112% | UACC-257 melanoma 101% | M14 melanoma 99.4%

COc1cc(/C=N/Nc2ccccc2F)cc(OC)c1OC
inactive: DU-145 prostate 106% | K-562 leukemia 48.5% | MALME-3M melanoma 99% | MDA-MB-231 breast 81.5% | RXF 393 renal 123% | SF-268 CNS 83.2% | SF-295 CNS 98.1% | SF-539 CNS 99.3% | UACC-257 melanoma 116% | M14 melanoma 96.5%

CCOC(=O)/C=C/c1c(C)[nH]c(=O)[nH]c1=O
inactive: DU-145 prostate 21% | K-562 leukemia 101% | MALME-3M melanoma 172% | MDA-MB-231 breast 93.1% | RXF 393 renal 89.3% | SF-268 CNS 96% | SF-295 CNS 76.5% | SF-539 CNS 98.9% | UACC-257 melanoma 109% | M14 melanoma 97.5%

Cc1ccc(Nc2nc(-c3ccc(F)cc3)c(C#N)c(=O)n2C)cc1
inactive: DU-145 prostate 72.7% | K-562 leukemia 97.6% | MALME-3M melanoma 45.8% | MDA-MB-231 breast 23.4% | RXF 393 renal 50.2% | SF-268 CNS 66.5% | SF-295 CNS 79.1% | SF-539 CNS 64.8% | UACC-257 melanoma 74.5% | M14 melanoma 77.9%

O=C1c2cccnc2C(=O)c2c1c(C(=O)OCCCN1CCCCC1)c1ccccn21
active: DU-145 prostate -86.8% | K-562 leukemia -28.5% | MALME-3M melanoma -78.2% | MDA-MB-231 breast -8.94% | RXF 393 renal -64.2% | SF-268 CNS -15.3% | SF-295 CNS -13.9% | SF-539 CNS -9.46% | UACC-257 melanoma -38.4% | M14 melanoma -83.5%

COC(=O)C1=C(C)NC(C)=C(C(=O)OCC(C)C)C1c1ccccc1[N+](=O)[O-] (stereo not given)
inactive: DU-145 prostate 50.6% | K-562 leukemia 18.2% | MALME-3M melanoma 86.1% | MDA-MB-231 breast 55% | RXF 393 renal 70.2% | SF-268 CNS 66.6% | SF-295 CNS 56.9% | SF-539 CNS 65.6% | UACC-257 melanoma 81.6% | M14 melanoma 51.1%

COc1cccc(NC(=O)c2cccc(C3CCc4c(cc(OC)c(OC)c4OC)O3)c2)c1 (stereo not given)
inactive: DU-145 prostate 79.6% | K-562 leukemia 35.6% | MALME-3M melanoma 72.7% | MDA-MB-231 breast 32.2% | RXF 393 renal 88.9% | SF-268 CNS 91.2% | SF-295 CNS 70.9% | SF-539 CNS 92% | UACC-257 melanoma 78.1% | M14 melanoma 56.9%

CCc1ccc(CCC(=O)Nc2ncc(Cc3ccc(Cl)cc3)s2)o1
inactive: DU-145 prostate 14.4% | K-562 leukemia 10.9% | MALME-3M melanoma 46.4% | MDA-MB-231 breast 60.7% | SF-268 CNS 58.4% | SF-295 CNS 17% | UACC-257 melanoma 56.6%
active: RXF 393 renal -12.8% | SF-539 CNS 2.47% | M14 melanoma 8.78%

CCCCCCC(CCCC)COC(=O)c1ccc(Cl)cc1 (stereo not given)
inactive: DU-145 prostate 105% | K-562 leukemia 104% | MALME-3M melanoma 111% | MDA-MB-231 breast 106% | RXF 393 renal 105% | SF-268 CNS 102% | SF-295 CNS 102% | SF-539 CNS 106% | UACC-257 melanoma 112% | M14 melanoma 104%

O=C1/C(=C/c2cccc([N+](=O)[O-])c2)COc2ccc(O)cc21
inactive: DU-145 prostate 81.8% | K-562 leukemia 13.4% | MALME-3M melanoma 76.6% | MDA-MB-231 breast 47.9% | RXF 393 renal 107% | SF-268 CNS 85.9% | SF-295 CNS 95.5% | SF-539 CNS 70.6% | UACC-257 melanoma 97% | M14 melanoma 55%

CCCCC(=O)Nc1ncc(Cc2ccccc2Cl)s1
inactive: DU-145 prostate 67.2% | K-562 leukemia 24.8% | MALME-3M melanoma 52.1% | MDA-MB-231 breast 53.3% | RXF 393 renal 31.3% | SF-268 CNS 69.6% | SF-295 CNS 45.7% | SF-539 CNS 39.2% | UACC-257 melanoma 55.3% | M14 melanoma 21.8%
